Assay results as given in the supplement of paper PMC6522484.
± gives the standard deviation of the averaged measurements.

System: DLD1
Test: cell viability (CellTiter-Glo) relative to plate median (fraction of plate median); higher = more viable cells
Conditions: 10 µM; treatment time 24 h; reporter: 7TFP
In short: (§1)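 Colorectal cancer cell lines stably transduced with lentiviral TCF/Wnt firefly luciferase reporters (7TFP or TCF4/Wnt) were seeded in 384-well plates. 24 h later they received kinase inhibitor library compounds at a final 10 µM for 24 h. Parallel plates were read for firefly luciferase or CellTiterGlo luminescence on a Tecan F500 reader. Each well's signal was normalised to the plate median (webcellHTS2, additive, no log transformation), and the mean of two independent replicates is reported.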

Point of comparison: `CN[C@@H]1C[C@H]2O[C@@](C)([C@@H]1OC)n1c3ccccc3c3c4c(c5c6ccccc6n2c5c31)C(=O)NC4` [Staurosporine], cell viability 0.617 ± 0.047. Against it:
- Cc1ccccc1-n1c(Cn2ncc3c(N)ncnc32)nc2cccc(C)c2c1=O — higher, 1.07 ± 0.028
- O=c1[nH]c2ccc(Cl)cc2c(N[C@@H]2CN3CCC2CC3)c1-c1nc2ccccc2[nH]1 — higher, 1.004 ± 0.0092
- Cc1ccccc1-n1c(Cn2cnc3c(N)ncnc32)nc2cccc(C)c2c1=O — higher, 1.05 ± 0.05
- COC[C@H]1OC(=O)c2coc3c2[C@@]1(C)C1=C(C3=O)[C@@H]2CCC(=O)[C@@]2(C)C[C@H]1OC(C)=O [Wortmannin] — higher, 0.844 ± 0.016
- CC(C)(C)c1cc(C=C(C#N)C#N)cc(Br)c1O — higher, 0.79 ± 0.03
- CCN1CCN(C(=O)Cc2ccc(Nc3ncc(F)c(Nc4ccc(C(=O)Nc5ccccc5Cl)cc4)n3)cc2)CC1 [Aurora A Inhibitor I] — higher, 0.955 ± 0.036
- Cn1cc(C2=C(c3cn(C4CCN(Cc5ccccn5)CC4)c4ccccc34)C(=O)NC2=O)c2ccccc21 — higher, 0.854 ± 0.016

Same assay, conditions: 10 µM; treatment time 24 h; reporter: TCF4/Wnt

Point of comparison: `Cc1ccccc1-n1c(Cn2cnc3c(N)ncnc32)nc2cccc(C)c2c1=O`, cell viability 0.964 ± 0.029. Against it:
- CN[C@@H]1C[C@H]2O[C@@](C)([C@@H]1OC)n1c3ccccc3c3c4c(c5c6ccccc6n2c5c31)C(=O)NC4 [Staurosporine] — lower, 0.701 ± 0.067
- Cc1ccccc1-n1c(Cn2ncc3c(N)ncnc32)nc2cccc(C)c2c1=O — higher, 1.03
- O=c1[nH]c2ccc(Cl)cc2c(N[C@@H]2CN3CCC2CC3)c1-c1nc2ccccc2[nH]1 — higher, 1.06 ± 0.05
- COC[C@H]1OC(=O)c2coc3c2[C@@]1(C)C1=C(C3=O)[C@@H]2CCC(=O)[C@@]2(C)C[C@H]1OC(C)=O [Wortmannin] — lower, 0.8345 ± 0.0064
- CC(C)(C)c1cc(C=C(C#N)C#N)cc(Br)c1O — within error, 0.804 ± 0.18
- CCN1CCN(C(=O)Cc2ccc(Nc3ncc(F)c(Nc4ccc(C(=O)Nc5ccccc5Cl)cc4)n3)cc2)CC1 [Aurora A Inhibitor I] — higher, 1.09 ± 0.057
- Cn1cc(C2=C(c3cn(C4CCN(Cc5ccccn5)CC4)c4ccccc34)C(=O)NC2=O)c2ccccc21 — within error, 0.931 ± 0.059

System: HCT116
Test: as above
Conditions: 10 µM; treatment time 24 h; reporter: TCF4/Wnt
In short: as §1

Point of comparison: `CC(C)(C)c1cc(C=C(C#N)C#N)cc(Br)c1O`, cell viability 0.966 ± 0.16. Against it:
- CN[C@@H]1C[C@H]2O[C@@](C)([C@@H]1OC)n1c3ccccc3c3c4c(c5c6ccccc6n2c5c31)C(=O)NC4 [Staurosporine] — lower, 0.23 ± 0.13
- Cc1ccccc1-n1c(Cn2ncc3c(N)ncnc32)nc2cccc(C)c2c1=O — within error, 1.22 ± 0.21
- O=c1[nH]c2ccc(Cl)cc2c(N[C@@H]2CN3CCC2CC3)c1-c1nc2ccccc2[nH]1 — lower, 0.521 ± 0.25
- Cc1ccccc1-n1c(Cn2cnc3c(N)ncnc32)nc2cccc(C)c2c1=O — within error, 1.19 ± 0.064
- COC[C@H]1OC(=O)c2coc3c2[C@@]1(C)C1=C(C3=O)[C@@H]2CCC(=O)[C@@]2(C)C[C@H]1OC(C)=O [Wortmannin] — within error, 0.733 ± 0.091
- CCN1CCN(C(=O)Cc2ccc(Nc3ncc(F)c(Nc4ccc(C(=O)Nc5ccccc5Cl)cc4)n3)cc2)CC1 [Aurora A Inhibitor I] — within error, 1.09 ± 0.14
- Cn1cc(C2=C(c3cn(C4CCN(Cc5ccccn5)CC4)c4ccccc34)C(=O)NC2=O)c2ccccc21 — within error, 1.08 ± 0.071
